Screens (PubChem BioAssay)
The sample as a whole holds a higher share of hits than the screen did.
PD-1 reversal: reversal of PD-1 mediated T-cell inhibition; primary human CD4 T cells, PD-L1 beads, CellTiter-Glo 96 h; activation, % (no concentration beside the values); 29,000 tested, under 10 active; AID 2316; call rule not given here;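 further: 0% = median vehicle wells and 100% = positive control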
NOMO-1 viab: STK33 inhibitor candidate reducing NOMO-1 cell viability; NOMO-1 AML viability, CellTiter-Glo luminescence, 72 h; inhibition, % (test concentration not listed); actives 7.5% (n = 37,000); in the data active means inhibition above about 80%; inconclusive means no clear call, values can overlap the other calls
STK33 kin inh: inhibitors of human STK33 kinase; actives 0.44% (n = 27,000); inhibition, % at 12.5 µM; ADP-Glo luminescence, MBP substrate; Q9BYT3; in the data active means inhibition above about 20%; inconclusive means no clear call, values can overlap the other calls
Target sequence (Q9BYT3 whole entry, looked up): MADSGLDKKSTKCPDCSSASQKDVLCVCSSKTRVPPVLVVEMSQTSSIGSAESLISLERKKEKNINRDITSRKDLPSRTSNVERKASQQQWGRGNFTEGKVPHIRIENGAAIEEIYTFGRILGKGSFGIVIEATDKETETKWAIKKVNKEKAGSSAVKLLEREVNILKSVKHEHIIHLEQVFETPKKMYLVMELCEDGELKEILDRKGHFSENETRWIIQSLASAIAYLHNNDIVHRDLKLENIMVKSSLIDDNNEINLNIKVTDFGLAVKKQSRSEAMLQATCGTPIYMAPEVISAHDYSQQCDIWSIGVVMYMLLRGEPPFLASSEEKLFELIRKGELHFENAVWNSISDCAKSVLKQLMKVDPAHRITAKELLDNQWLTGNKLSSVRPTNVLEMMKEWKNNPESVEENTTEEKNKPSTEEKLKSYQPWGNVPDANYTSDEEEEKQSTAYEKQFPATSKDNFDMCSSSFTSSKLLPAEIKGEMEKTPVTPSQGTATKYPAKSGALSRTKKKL
* = called active by the depositor; ? = inconclusive; . = not tested or not shown.

SMILES | PD-1 reversal | NOMO-1 viab | STK33 kin inh
Cc1ccc(S(=O)(=O)N2CCC(C#N)C(=O)c3ccccc32)cc1 (stereo not given) | -1 | 9 | .
Cc1ccc(S(=O)(=O)Nc2ccc3c(c2)C(=O)N([C@H](C)CO)C[C@H](C)[C@@H](CN(C)C(=O)Nc2ccc(C(F)(F)F)cc2)OCCCC[C@@H](C)O3)cc1 | . | 69 | 0
C[C@H](CO)N1C[C@H](C)[C@H](CN(C)Cc2ccccc2)Oc2c(NC(=O)c3ccc(-c4nccs4)cc3)cccc2C1=O | 1 | 16 | .
CCOC(=O)CSc1nc(N)c2c3c(sc2n1)COC(C)(C)C3 | -2 | 105* | 0
C[C@H](CO)N1C[C@H](C)[C@H](CN(C)Cc2ccc(C(=O)O)cc2)Oc2ccc(NC(=O)Nc3cccc4ccccc34)cc2CC1=O | 1 | 9 | 1
C[C@H]1CN([C@@H](C)CO)C(=O)c2cccc(NC(=O)NC3CCCCC3)c2O[C@H]1CN(C)Cc1ccc(C(=O)Nc2ccccc2N)cc1 | -1 | 129* | .
O=C(NC(NCc1ccccn1)(C(F)(F)F)C(F)(F)F)c1cccnc1 | -3 | 8 | 1
O=C(CSc1nc2c(c(-c3ccccc3)n1)CCCCC2)N1N=CCC1c1ccccc1 (stereo not given) | 3 | -19 | -3
Cc1ccc(NC(=O)c2ccc(OC(=O)CN3C(=O)c4ccccc4C3=O)cc2)cc1 | . | 43 | -1
Cc1cc(C)n2nc(SCC(=O)Nc3cccc([N+](=O)[O-])c3)nc2n1 | 1 | -3 | -2
C[C@H]1CN([C@@H](C)CO)C(=O)Cc2cc(NC(=O)Nc3ccccc3)ccc2O[C@H]1CN(C)S(=O)(=O)c1ccccc1 | 2 | 39 | -4
Cn1c(=O)c2ccccc2n(CC(=O)Nc2ccccc2[N+](=O)[O-])c1=O | . | -5 | 2
Cc1ccc2c(C)c(C(=O)Nc3sc4c(c3C(=O)NCc3ccco3)CCC4)oc2c1 | . | 103* | -1
CCOc1cc(C2N=C(Nc3nc4ccccc4o3)NC3=C2C(=O)CC(C)(C)C3)ccc1O (stereo not given) | . | 36 | 2
CCOc1c(S(=O)(=O)NCc2ccco2)ccc(Cl)c1Cl | 1 | 28 | 1
C[C@@H]1CN([C@H](C)CO)C(=O)c2cc(NC(=O)Nc3ccc4c(c3)OCO4)ccc2O[C@H]1CN(C)Cc1ccc(Oc2ccccc2)cc1 | 3 | -2 | 1
N#Cc1cnc2c(C(N)=O)cnn2c1N | 0 | 6 | .
C[C@@H]1CN([C@@H](C)CO)C(=O)Cc2cc(NC(=O)Nc3ccc(C(F)(F)F)cc3)ccc2O[C@@H]1CN(C)Cc1ccc(Oc2ccccc2)cc1 | -1 | 128* | 3
C[C@@H]1CCCCO[C@@H](CN(C)Cc2ccccc2)[C@@H](C)CN([C@H](C)CO)C(=O)c2cc(NC(=O)Nc3cccc4ccccc34)ccc2O1 | 2 | 35 | 0
COc1cc(S(=O)(=O)NCc2cccnc2)ccc1Br | 2 | -3 | 1
Cc1ccc(S(=O)(=O)N(C)C[C@H]2Oc3ccc(NC(=O)Nc4ccc(C(F)(F)F)cc4)cc3CC(=O)N([C@@H](C)CO)C[C@@H]2C)cc1 | 0 | 26 | 4
C[C@@H]1CN([C@@H](C)CO)C(=O)c2cccc(NC(=O)CCCCCC(=O)Nc3ccccc3N)c2O[C@H]1CN(C)Cc1ccc(Cl)c(Cl)c1 | -3 | 138* | .
COc1ccc(C(=O)Nc2ccc(C(O)(C(F)(F)F)C(F)(F)F)cc2)cc1 | 0 | 110* | -1
C=CCn1c2ccccc2c2nnc(SCC(=O)c3ccc(C)cc3)nc21 | . | 30 | -2
C/C=C(/C)C(=O)O[C@H]1CC(C)(C)C[C@H]2C3=CCC4[C@@]5(C)CC[C@H](O[C@@H]6O[C@H](C(=O)O)[C@@H](O[C@@H]7O[C@H](CO)[C@H](O)[C@H](O)[C@H]7O[C@@H]7O[C@H](CO)[C@@H](O)[C@H](O)[C@H]7O)[C@H](O)[C@H]6O[C@@H]6O[C@@H](C)[C@H](O)[C@@H](O)[C@H]6O)C(C)(C)C5CC[C@@]4(C)[C@]3(C)C[C@@H](O)[C@@]12CO (stereo not given in full) | -15 | 119* | -9
SMILES | PD-1 reversal | NOMO-1 viab | STK33 kin inh
CCc1nc2sc3c(c2c2nnc(SCC(=O)Nc4ccccc4)n12)CCC3 | . | -17 | 1
COC(=O)c1cccc(NC(=O)CN(c2ccc(I)cc2)S(C)(=O)=O)c1C | 0 | 100* | 2
CCN(CC)C(=S)CSc1nc(-c2ccccc2)cc(-c2ccco2)c1C#N | 0 | 88* | .
CC(C)c1ccc2oc(-c3ccc(Cl)c(NC(=O)COc4ccc([N+](=O)[O-])cc4)c3)nc2c1 | -6 | 110* | 1
COc1ccc(C)cc1NC(=O)C1CCCN(S(=O)(=O)c2ccc(C)cc2)C1 (stereo not given) | -1 | 17 | 1
COc1cccc(NC(=O)c2ccc(OC(=S)N3CCC(C)CC3)cc2)c1 | 1 | 56 | .
C[C@@H]1CN([C@H](C)CO)C(=O)Cc2cc(NC(=O)Nc3ccc(F)cc3)ccc2O[C@@H]1CN(C)CC1CCCCC1 | 1 | 100* | -3
C[C@@H]1CN([C@@H](C)CO)C(=O)Cc2cc(NC(=O)Nc3cccc4ccccc34)ccc2O[C@@H]1CN(C)C(=O)Nc1ccc(C(F)(F)F)cc1 | -6 | 107* | 5
O=C(Nc1ccccc1)Nc1ccc2nnsc2c1 | 1 | 83* | .
Cc1ccc2nc(SCC(=O)NCc3ccccc3)[nH]c2c1 | 2 | 12 | 2
CSc1cccc(NC(=O)CSc2nnnn2-c2ccccc2)c1 | -1 | 23 | 1
NC(=O)[C@@H]1[C@H]2C(=O)O[C@H](c3ccccc3)[C@H](c3ccccc3)N2[C@H](c2ccc(OCCO)cc2)[C@@]12C(=O)Nc1ccc(C#CC3=CCCCC3)cc12 | . | . | 9
